Experimental data from PubChem BioAssay AID932 (The Scripps Research Institute Molecular Screening Center, 2007).
Hit rate of the full screen: of about 200,000 compounds, about 5,100 (2.5%) were called active. This is one part of a sample in which actives are shown more often than they occur.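 How the source made its calls: active means activation above the screen-wide mean activation plus 3 SD (cut at about 130% in these data); inactive means the rest.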

Test: potentiators of IFN-gamma driven STAT1 reporter – cell-based, HTS, luciferase reporter, primary screen (AID 932);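 further: raw ratio to IFN-gamma control signal so 100% means no change and 0% no light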
Settings: NIH 3T3 STAT1-luciferase reporter, luminescence, at 5.5 µM, stronger effect = higher value, 100% = IFN-gamma alone, no compound

Activation (% of control), active:
Cn1nnc2cc(C(=O)NCCC3=CCCCC3)ccc21 153%, Cc1ccc(-c2cn3cc([N+](=O)[O-])ccc3n2)cc1 133%, Cc1cccc(-n2cnc(C(=O)Nc3cccnc3)c2)n1 140%, Cc1cccc(NC(=O)/C=C/c2ccc3c(c2)OCO3)n1 135%, Brc1ccc(-c2nnc(-c3ccccc3)o2)o1 138%, COCCn1c(C)cc(C2=NNC(=Nc3ccc(F)cc3)SC2)c1C 133%, Cc1ccc(NC(=O)Nc2ccccc2)c(Br)c1 164%, O=C(/C=C/c1ccc(N2CCOCC2)cc1)c1ccccc1 129%, CCCCOC(=O)c1[nH]c(C)c(C(=O)OC)c1C 134%, Cc1ccc(NC(=O)Nc2cccc(C(F)(F)F)c2)nc1 129%, C/C(=N\Nc1nc2ccccc2[nH]1)c1cccs1 147%, Cc1cccc(/C(N)=N/OC(=O)c2ccccc2Cl)c1 138%, O=C1N=C(N2CCOCC2)S/C1=C\C=C/c1ccccc1 141%, Cc1nonc1C(=O)N/N=C/c1ccc(O)cc1 135%, Cn1c(=NC(=O)c2ccco2)sc2cccc(F)c21 135%, CC(=O)c1sc(N/N=C/c2ccc(C(C)C)cc2)nc1C 158%, COCCCNC(=S)N1CCCC(c2nc3cc(C)c(C)cc3[nH]2)C1 (stereo unspecified) 140%

Activation (% of control), inactive:
CC(=O)Nc1ccc(S(=O)(=O)NC2(C(F)(F)F)C(=O)Nc3c2c(=O)[nH]c(=O)n3Cc2ccccc2)cc1 (stereo unspecified) 108%, Cc1ccc(-c2csc(NC(=O)c3cnccn3)n2)cc1C 105%, CC(C)C(O)C1CCN(Cc2nc(Cc3ccccc3Cl)no2)CC1 (stereo unspecified) 105%, Cc1ccccc1-c1nnn(CC(=O)c2ccc(S(=O)(=O)N3CCCC3)cc2)n1 96.4%, O=C(CN1CCCCC1)Nc1ccccc1Cl 103%, CC(NC(=O)COC(=O)c1ccc2c(c1)OCO2)c1ccccc1 (stereo unspecified) 102%, O=C(Nc1ccn(Cc2ccccc2)n1)c1n[nH]c([N+](=O)[O-])c1Cl 121%, COc1ccc(CCNC(=O)COC(=O)/C=C/c2cccs2)cc1OC 90.8%, CCCc1cc(-c2nc(-c3ccc(C)cc3)cs2)ccn1 99.8%, COc1ccc(-c2csc(NC(=O)CCCc3cccs3)n2)cc1 91.3%, CCN(CC)S(=O)(=O)c1ccc(OC(C)C)c(N)c1 98.6%, Cc1cc(C)cc(N(CC(=O)NCCSCc2ccco2)S(C)(=O)=O)c1 102%, O=C(NCCc1ccccc1)c1ccc(NC2=NC3CS(=O)(=O)CC3S2)cc1 (stereo unspecified) 102%, COc1cc(-c2cc(C(=O)OCC(=O)Nc3ccc4c(c3)OCO4)c3ccccc3n2)cc(OC)c1OC 91.2%, COc1cccc(C(=O)Nc2ccc(NC(=O)c3ccco3)cn2)c1 108%, CCc1nnc(NC(=O)c2cccc(S(=O)(=O)N(C)c3ccc(OC)cc3)c2)s1 86.1%, CCOc1ccc(/C=N/Nc2nncc(-c3ccccc3)n2)cc1OC 107%, COc1ccc(S(=O)(=O)N2CCN(C(=O)c3cc(C)oc3C)CC2)cc1 90.8%, COc1nc(-c2ccc(Cl)cc2)ccc1-c1noc(-c2cccs2)n1 108%, COc1ccc(N/N=C2/CCCCC2=O)cc1 105%, COc1ccc(-n2nc(C(=O)NCC(=O)Nc3cccc(C)n3)c3ccccc3c2=O)cc1 99.9%, CCC(C)N(C(=O)COC(=O)C1C(C(=O)OC)=C(C)NC(C)=C1C(=O)OC)C1CCS(=O)(=O)C1 (stereo unspecified) 102%, O=C(/C=C/c1cccs1)NCc1cccnc1 101%, CC1(C)C(c2cccs2)=[N+]([O-])C2(CCCCC2=O)N1O (stereo unspecified) 105%, NC(N)=N/N=C/c1ccc(Cl)c([N+](=O)[O-])c1 93.6%, O=C(Nc1cccc(C(F)(F)F)c1)c1ccc(N2CCNCC2)c([N+](=O)[O-])c1 90.2%, CCOC(=O)Cc1csc(NC(=O)COc2ccc3c(C)cc(=O)oc3c2)n1 102%, Cc1cc(C)nc(NNC2=CC(=O)CC(C)(C)C2)n1 115%, COc1ccc(CN2CCCC(CNC(=O)c3ccc(F)cc3)C2)cc1OC (stereo unspecified) 97.8%, CCCOc1ccc(C(=O)NCCc2ccccc2)cc1 76.1%, Cc1cc(NS(=O)(=O)c2ccc(NC(=O)c3cccc(OC(F)F)c3)cc2)nc(C)n1 105%, CCOc1ccc(-c2nnc(-c3ccco3)o2)cc1 93.5%, CCOc1cccc(-n2nnnc2-c2ccc(OC)cc2)c1 93.4%, Cc1ccc(-n2nc3cc(C)c(NC(=O)c4cccnc4)cc3n2)cc1 118%, COc1ccc(-n2nnnc2SCC(=O)Nc2ccccc2)cc1 99.3%, CCCC/C(C)=N/NC(=O)NC1CCCCC1 102%, O=C(Nc1ccc(F)c([N+](=O)[O-])c1)C1CC(=O)N(Cc2ccccc2)C1 (stereo unspecified) 95.9%, Cc1ccc(C(=O)N/C(=C/c2cccs2)C(=O)NCC2CCCO2)cc1 (stereo unspecified) 99.5%, O=C(Cn1nnc(-c2ccccc2)n1)NCc1ccccc1 100%, CCOC(=O)c1ccc(NC(=S)N2CCCC2)cc1 100%, C/C(=N\NC(=O)c1cccc(N2CCCC2=O)c1)c1ccc(N)cc1 113%, CCOC(=O)c1sc(NC(=O)c2ccncc2)nc1C 109%, CC(=O)Nc1ccc(S(=O)(=O)Oc2ccc(/C=N/N=C3/NC(=O)C(CC(=O)O)S3)cc2)cc1 (stereo unspecified) 97.8%, Cc1nn(-c2ccccc2)c2c1C(c1cccc([N+](=O)[O-])c1)N(c1ccccc1)C(=O)N2 (stereo unspecified) 97.4%, O=C(Nc1ccccc1)c1ccccc1NC(=O)C(F)(F)F 93.5%, CC(=C/c1ccccc1)/C=N/NC(=O)c1cc(C)oc1C 117%, CCOc1ccc(OCc2cccc(C(=O)N(CC)CC)c2)cc1 43.9%, Cc1ccc2nc3n(c(=O)c2c1)CCC3 106%, CC1CCN(C(=S)c2ccc(-c3ccc(Cl)cc3Cl)o2)CC1 85.7%, CCCCN1C(=O)CCC(C(=O)O)C1c1ccc(OC)cc1 (stereo unspecified) 107%, O=C(NCCCN1CCN(c2ccc(F)cc2)CC1)Nc1ccc([N+](=O)[O-])cc1 88.3%, N#CC(=C1CCCC1)c1nc(-c2ccc(Cl)cc2)cs1 110%, CCOc1ccc(C(=O)NC2CCN(CC(=O)NCc3cccs3)CC2)cc1 105%, Cc1cccc(N2CCN(C(=O)/C=C/c3ccco3)CC2)c1C 99.5%
